Measurements: PubChem BioAssay (EPA / NIEHS)
The source made the active and inactive calls. The calls were made as follows: active = hit-call score of the fitted dose curve at least 0.9, where 1 is the maximum; inactive = score below 0.9.

biological target: Aryl hydrocarbon receptor (Homo sapiens) (UniProt P35869); test: ATG_Ahr_CIS: Attagene CIS-FACTORIAL HepG2 Assay for human Aryl Hydrocarbon Receptor (Ahr) (AID 2282930); settings: HepG2 AhR cis-factorial reporter transcription; actives raise or lower the signal
Procedure, shortened: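 HepG2 cells transiently transfected with cis-element-driven multiplexed reporter transcription units; endogenous transcription factor activity measured as reporter mRNA 24 h after dosing. RT-PCR, 6-FAM labelling, HpaI digestion, capillary electrophoresis; bidirectional fitting versus DMSO baseline.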

Aryl hydrocarbon receptor (Homo sapiens), sequence (P35869 whole entry, looked up): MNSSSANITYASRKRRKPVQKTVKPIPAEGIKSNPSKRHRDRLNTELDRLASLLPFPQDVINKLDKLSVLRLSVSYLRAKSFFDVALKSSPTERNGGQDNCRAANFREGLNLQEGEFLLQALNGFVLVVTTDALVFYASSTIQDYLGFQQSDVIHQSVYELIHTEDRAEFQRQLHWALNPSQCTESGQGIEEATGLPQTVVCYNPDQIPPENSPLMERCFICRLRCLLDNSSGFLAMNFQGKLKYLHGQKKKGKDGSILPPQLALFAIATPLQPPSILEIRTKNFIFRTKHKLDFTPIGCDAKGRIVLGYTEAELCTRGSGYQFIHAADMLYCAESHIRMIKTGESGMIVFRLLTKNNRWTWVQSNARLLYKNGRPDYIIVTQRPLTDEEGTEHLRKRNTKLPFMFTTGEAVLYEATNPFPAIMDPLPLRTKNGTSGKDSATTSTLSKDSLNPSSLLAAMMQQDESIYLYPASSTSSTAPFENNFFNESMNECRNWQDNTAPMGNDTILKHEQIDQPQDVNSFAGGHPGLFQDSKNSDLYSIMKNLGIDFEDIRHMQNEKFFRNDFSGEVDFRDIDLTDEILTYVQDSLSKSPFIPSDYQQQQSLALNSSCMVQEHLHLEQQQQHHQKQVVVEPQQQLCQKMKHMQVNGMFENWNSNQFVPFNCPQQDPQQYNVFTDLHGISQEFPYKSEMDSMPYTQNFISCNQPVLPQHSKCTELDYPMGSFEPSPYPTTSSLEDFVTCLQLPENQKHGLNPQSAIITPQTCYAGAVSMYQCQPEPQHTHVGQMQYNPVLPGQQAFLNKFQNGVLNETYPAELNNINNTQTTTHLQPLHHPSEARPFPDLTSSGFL

SMILES | AC50 | outcome
O=[N+]([O-])c1cccc2ccccc12 | 51.4 µM (active) | 
O=C(NC(=O)c1c(F)cccc1F)Nc1cc(Cl)c(F)c(Cl)c1F |  | inactive
C1CN2CCN1CC2 |  | inactive
N#CS |  | inactive
C=CCOC(F)(C(F)(F)F)C(F)(F)F |  | inactive
BrCCCCBr |  | inactive
O=c1[nH]c(=O)n(Cl)c(=O)n1Cl |  | inactive
CCOP(=S)(OCC)Oc1ccc(Cl)cc1Cl |  | inactive
CC(C)(C1CCC(O)CC1)C1CCC(O)CC1 (stereo not drawn) |  | inactive

system: not listed separately; test: ATG_AP_1_CIS: Attagene CIS-FACTORIAL HepG2 Assay for human Activator Protein 1 (AP-1) (AID 2282931); settings: HepG2 Attagene cis-factorial AP-1 reporter mRNA; actives raise or lower the signal
Procedure, shortened: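 Bidirectional concentration-response fitting against DMSO controls. Underlying signal: reporter mRNA from cis-promoter constructs in transiently transfected HepG2, measured after 24 h by RT-PCR and capillary electrophoresis.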

SMILES | AC50 | outcome
CCCSP(=S)(OCC)Oc1ccc(Cl)cc1Cl (stereo not drawn) | 31.7 µM (active) | 
CCC[CH2][Sn]([CH2]CCC)([CH2]CCC)[CH2]CCC | 7.55 µM (active) | 
Cc1cc(Cl)ccc1O |  | inactive
ClCCCCl |  | inactive
CNC(=O)CSP(=O)(OC)OC |  | inactive
N#Cc1ccccc1N |  | inactive
Cc1ccc2nc3sc(=O)sc3nc2c1 |  | inactive
O=C(O)c1cc(I)cc(I)c1I |  | inactive
CCN(CCO)CCO |  | inactive
C=C(C)[C@@H]1CC=C(C=O)CC1 | 100 µM (active) | 
CC1(C)[C@H](/C=C2\CCSC2=O)[C@@H]1C(=O)OCc1coc(Cc2ccccc2)c1 | 144 µM (active) | 
O=c1nc(O)n(Cl)c(=O)n1Cl |  | inactive
[F][Sn]([c]1ccccc1)([c]1ccccc1)[c]1ccccc1 |  | inactive
O=C1C[C@@H]2OCC=C3CN4CC[C@]56c7ccccc7N1[C@H]5[C@H]2[C@H]3C[C@H]46 |  | inactive
C=CC(=O)NC(C)(C)CC(C)=O |  | inactive
OCCCCO |  | inactive
OC(c1ccc(Cl)cc1)(c1ccc(Cl)cc1)c1cccnc1 |  | inactive
O=[N+]([O-])c1ccccc1O |  | inactive
CCOc1cc(C=O)ccc1O |  | inactive
Cc1cc(Cl)ccc1OC(C)C(=O)O (stereo not drawn) |  | inactive
Brc1ccc(Br)cc1 |  | inactive
CNC(=O)N(C)c1nc2ccccc2s1 |  | inactive
O=[N+]([O-])c1cc([As](=O)(O)O)ccc1O |  | inactive
Cc1c([N+](=O)[O-])c(C)c([N+](=O)[O-])c(C(C)(C)C)c1[N+](=O)[O-] |  | inactive
CCCSP(=S)(OCC)Oc1ccc(SC)cc1 (stereo not drawn) |  | inactive
C#C[C@]1(O)CC[C@H]2[C@@H]3CCC4=CC(=O)CC[C@]4(C)[C@H]3CC[C@@]21C |  | inactive
O=NN1CCCCCCC1 |  | inactive
CC(C)CP(=S)(S)CC(C)C |  | inactive
CC(C)=CC1C(C(=O)OCc2cccc(Oc3ccccc3)c2)C1(C)C (stereo not drawn) |  | inactive
CCN(CC)C(=O)C(Cl)=C(C)OP(=O)(OC)OC |  | inactive

system: not listed separately; test: ATG_AP_2_CIS: Attagene CIS-FACTORIAL HepG2 Assay for human Activator Protein 2 (AP-2) (AID 2282932); settings: HepG2 AP-2 cis-reporter, Attagene transcription factor profiling; actives raise or lower the signal
Procedure, shortened: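 HepG2 cells were transiently transfected with multiple cis-promoter reporter transcription units and dosed for 24 h. Reporter mRNA was measured by RT-PCR with capillary electrophoresis fluorescence; bidirectional fits relative to DMSO baseline.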

SMILES | outcome | AC50
CCCSP(=S)(OCC)Oc1ccc(Cl)cc1Cl (stereo not drawn) | inactive | 
CCC[CH2][Sn]([CH2]CCC)([CH2]CCC)[CH2]CCC |  | 19.1 µM (active)
Cc1cc(Cl)ccc1O | inactive | 
O=[N+]([O-])c1cccc2ccccc12 | inactive | 
ClCCCCl | inactive | 
CNC(=O)CSP(=O)(OC)OC | inactive | 
N#Cc1ccccc1N | inactive | 
Cc1ccc2nc3sc(=O)sc3nc2c1 |  | 9.68 µM (active)
O=C(O)c1cc(I)cc(I)c1I | inactive | 
O=C(NC(=O)c1c(F)cccc1F)Nc1cc(Cl)c(F)c(Cl)c1F | inactive | 
CCN(CCO)CCO | inactive | 
C1CN2CCN1CC2 | inactive | 
C=C(C)[C@@H]1CC=C(C=O)CC1 | inactive | 
CC1(C)[C@H](/C=C2\CCSC2=O)[C@@H]1C(=O)OCc1coc(Cc2ccccc2)c1 | inactive | 
O=c1nc(O)n(Cl)c(=O)n1Cl | inactive | 
[F][Sn]([c]1ccccc1)([c]1ccccc1)[c]1ccccc1 |  | 1.84 µM (active)
O=C1C[C@@H]2OCC=C3CN4CC[C@]56c7ccccc7N1[C@H]5[C@H]2[C@H]3C[C@H]46 | inactive | 
C=CC(=O)NC(C)(C)CC(C)=O | inactive | 
OCCCCO | inactive | 
N#CS | inactive | 

SMILES | outcome | AC50
OC(c1ccc(Cl)cc1)(c1ccc(Cl)cc1)c1cccnc1 | inactive | 
O=[N+]([O-])c1ccccc1O | inactive | 
CCOc1cc(C=O)ccc1O | inactive | 
C=CCOC(F)(C(F)(F)F)C(F)(F)F | inactive | 
Cc1cc(Cl)ccc1OC(C)C(=O)O (stereo not drawn) | inactive | 
Brc1ccc(Br)cc1 | inactive | 
CNC(=O)N(C)c1nc2ccccc2s1 | inactive | 
O=[N+]([O-])c1cc([As](=O)(O)O)ccc1O | inactive | 
Cc1c([N+](=O)[O-])c(C)c([N+](=O)[O-])c(C(C)(C)C)c1[N+](=O)[O-] | inactive | 
CCCSP(=S)(OCC)Oc1ccc(SC)cc1 (stereo not drawn) | inactive | 
C#C[C@]1(O)CC[C@H]2[C@@H]3CCC4=CC(=O)CC[C@]4(C)[C@H]3CC[C@@]21C | inactive | 
O=NN1CCCCCCC1 | inactive | 
BrCCCCBr | inactive | 
CC(C)CP(=S)(S)CC(C)C | inactive | 
O=c1[nH]c(=O)n(Cl)c(=O)n1Cl | inactive | 
CC(C)=CC1C(C(=O)OCc2cccc(Oc3ccccc3)c2)C1(C)C (stereo not drawn) | inactive | 
CCOP(=S)(OCC)Oc1ccc(Cl)cc1Cl | inactive | 
CCN(CC)C(=O)C(Cl)=C(C)OP(=O)(OC)OC | inactive | 
CC(C)(C1CCC(O)CC1)C1CCC(O)CC1 (stereo not drawn) | inactive | 
